# From PubChem BioAssay
# Sampled rows, rich in hits. Any-hit rate of the full collection: about 10%.
# FLuc inh-1 – Photinus pyralis luciferase inhibition; Potency, µM (series often up to 115 µM), hits mostly inhibitors; 76,000 compounds, 2.5% hits; purified P. pyralis luciferase, luminescence, biochemical; P08659; note: % is set by controls: 0 for no effect and ±100 for the full control effect; nearly all actives have a fitted effect of over 65% in size
#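 Inhibitors were tested against purified firefly luciferase in a biochemical, low-substrate format (both substrates at 10uM) and luminescence measured with a CCD imager.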
# 3T3 cytotox – NIH 3T3 cell cytotoxicity. NIH 3T3 viability, CellTiter-Glo ATP luminescence, 48-72 h. Potency, µM (titrated, usually from 96.7 µM), for the others: top-dose activity change, negative = cytotoxicity, most hits filed as inhibitors. 94,000 compounds, 4.3% hits; note: % is set by controls: 0 for no effect and ±100 for the full control effect; nearly all actives have a fitted effect of over 55% in size
#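 Mouse fibroblast NIH 3T3 cells, 400 per well, received compound via pintool and were incubated for 48 or 72 hr prior to CellTiter-Glo ATP luminescence measurement.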
# GPT2 inh – blocks human glutamate pyruvate transaminase 2; Q8TD30; Recombinant GPT2, coupled pyruvate oxidase/HRP Amplex Red fluorescence; Potency, µM (titrated, usually from 57.7 µM), without a hit: at the highest dose activity change, negative = inhibition, actives largely listed as inhibitors; 100,000 compounds, 0.25% hits; AID 1671188; note: % is set by controls: 0 for no effect and ±100 for the full control effect; nearly all actives have a fitted effect of over 60% in size
#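 Fluorescence read-out: pyruvate from GPT2 turnover coupled to pyruvate oxidase, HRP and Amplex Red (0.2mM ThPP, 0.2U/mL PO and HRP, 50uM Amplex final). Substrates 250uM a-KG, 2mM L-alanine; enzyme 10ng/uL; 30 min RT.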
# HEK cytotox – HEK 293 cell cytotoxicity | HEK 293 viability, ATP luminescence (CellTiter-Glo), 48-72 h | Potency, µM (series often up to 115 µM), without a hit: at the highest dose activity change, negative = cytotoxicity, actives largely listed as inhibitors | 94,000 compounds, 6.6% hits; note: % is set by controls: 0 for no effect and ±100 for the full control effect; nearly all actives have a fitted effect of over 60% in size
#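 HEK 293 seeded at 250 cells/well receive compound via pintool. After 48 or 72 hr at 37 degree Celsius, 5% CO2 and 95% humidity, CellTiter-Glo is dispensed and luminescence read following 10 min at room temperature.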
# hNpr1 antagonist – human Npr1 receptor antagonism. Potency, µM (highest dose often 46.3 µM), for the others: top-dose activity change, negative = inhibition, most hits filed as inhibitors. HEK293 hNpr1 GloSensor cGMP, ANP-stimulated luminescence. AID 1347048. 76,000 compounds, 1.6% hits. P16066; calls by dose curve; note: % is set by controls: 0 for no effect and ±100 for the full control effect; nearly all actives have a fitted effect of over 60% in size
# Target sequence (P16066 whole entry, looked up): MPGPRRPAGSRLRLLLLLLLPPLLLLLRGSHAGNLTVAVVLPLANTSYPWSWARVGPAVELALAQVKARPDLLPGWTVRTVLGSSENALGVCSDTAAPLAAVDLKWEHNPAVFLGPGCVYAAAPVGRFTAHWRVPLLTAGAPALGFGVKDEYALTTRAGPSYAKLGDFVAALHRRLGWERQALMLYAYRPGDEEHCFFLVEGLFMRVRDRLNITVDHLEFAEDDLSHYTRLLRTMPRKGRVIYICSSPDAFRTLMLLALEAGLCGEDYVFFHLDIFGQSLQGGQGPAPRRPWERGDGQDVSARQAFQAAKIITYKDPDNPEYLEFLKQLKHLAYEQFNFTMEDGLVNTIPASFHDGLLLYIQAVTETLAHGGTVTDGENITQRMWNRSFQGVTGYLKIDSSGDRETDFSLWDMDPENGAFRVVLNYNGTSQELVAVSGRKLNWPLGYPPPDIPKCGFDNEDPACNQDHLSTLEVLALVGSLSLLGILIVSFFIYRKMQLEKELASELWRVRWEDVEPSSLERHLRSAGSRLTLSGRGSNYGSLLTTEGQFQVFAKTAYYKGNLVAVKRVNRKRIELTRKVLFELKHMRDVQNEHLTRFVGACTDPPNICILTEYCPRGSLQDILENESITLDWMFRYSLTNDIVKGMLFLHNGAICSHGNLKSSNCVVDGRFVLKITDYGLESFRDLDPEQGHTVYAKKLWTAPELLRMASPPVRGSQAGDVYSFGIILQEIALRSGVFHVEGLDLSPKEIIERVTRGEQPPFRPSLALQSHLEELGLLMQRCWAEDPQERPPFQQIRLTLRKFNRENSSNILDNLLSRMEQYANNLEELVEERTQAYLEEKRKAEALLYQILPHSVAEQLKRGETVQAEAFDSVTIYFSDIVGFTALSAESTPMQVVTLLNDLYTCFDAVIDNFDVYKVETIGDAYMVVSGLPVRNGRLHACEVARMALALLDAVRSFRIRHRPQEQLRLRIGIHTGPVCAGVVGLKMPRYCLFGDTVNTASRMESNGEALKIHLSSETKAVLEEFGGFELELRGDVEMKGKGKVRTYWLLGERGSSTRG
#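 HEK293 cells stably expressing human Npr1 and cGMP GloSensor pGS-40F, loaded 2 h with 2% GloSensor reagent, given compound 30 min at room temperature. Luminescence read before and 20 min after 0.1 nM hNppA.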
# FLuc SDR no ATP – firefly luciferase binding stabilization, ATP absent; shares compounds with FLuc inh-1; Purified FLuc-C-HiBiT, Nano-Glo HiBiT luminescence, no ATP; Potency, µM (series often up to 32.7 µM), for inactives: at the highest dose activation (signal gain), actives largely listed as activators; 1,300 compounds, 7.8% hits; AID 1963318; note: nearly all actives have a fitted effect of over 55% in size
# FLuc SDR ATP – firefly luciferase binding stabilization, ATP added | shares compounds with FLuc inh-1 | purified FLuc-C-HiBiT + ATP, HiBiT complementation luminescence | 1,300 compounds, 8.7% hits | Potency, µM (titrated, usually from 32.7 µM), for inactives: at the top dose activation (gain of signal), usual class: activators;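 note: signal reports ligand binding via conformational change of the enzyme rather than luciferase catalysis; % of control where 0% means no effect; nearly all actives have a fitted effect of over 55% in size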
# FLuc inh-2 – firefly luciferase enzyme inhibition | shares compounds with FLuc inh-1 | purified FLuc-C-HiBiT enzyme, luciferin luminescence | Potency, µM (top dose mostly 32.7 µM), without a hit: top-dose activity change, negative = inhibition, actives largely listed as inhibitors | 1,300 compounds, 42% hits | AID 1963320; note: % is set by controls: 0 for no effect and ±100 for the full control effect; nearly all actives have a fitted effect of over 70% in size
# * hit, by the source's call; i = inactive; ? = inconclusive; . = no result shown; [ ] = dose if it differs, or a comment. Unless noted, calls come from the whole dose curve; as a rule, active = well fitted curve in the direction sought with a large enough effect; inconclusive = small, poorly fitted or top-dose-only effect, or another doubt; inactive = no such curve, though single readings can be large; an effect the other way counts as inactive or inconclusive. Potency is the fitted concentration of half-maximal effect.
SMILES,FLuc inh-1,3T3 cytotox,GPT2 inh,HEK cytotox,hNpr1 antagonist,FLuc SDR no ATP,FLuc SDR ATP,FLuc inh-2
Cc1ccc(-c2cccc(COc3cnc4c(ccn4CC(=O)O)c3)c2)cc1C,.,.,.,.,.,9.6%[49.3 µM],7.2%[49.3 µM],?
COCCN1CCNc2cc(Nc3cccc(OC)c3)ncc2C1,7.08µM*,?,3.9%[88.5 µM],?,5.3%[70.6 µM],19.8%[49.3 µM],13.7%[49.3 µM],?
COc1ccc(OCC(=O)Nc2nc(-c3ccc(Br)cc3)ns2)cc1,.,.,.,.,.,14.4%,8.1%,-14.5%
Cc1ccc2oc(=O)c(-c3nc(-c4cccs4)no3)cc2c1,.,.,.,.,.,14.4%,12.9%,-13.6%
CN1C2CCC1CC(OC(=O)[C@H](CO)c1ccccc1)C2 (some centres undefined),.,.,i,.,.,.,.,.
COc1cc(C(=O)NC2CCN(c3cc(-c4ccc(Cl)cc4)[nH]n3)C2)cc(OC)c1OC (centres undefined),i,?,?,?,-1.5%,.,.,.
O=C(NCc1cccs1)c1ccc2oc(-c3ccncc3)nc2c1,.,?,i,?,.,.,.,.
NS(=O)(=O)c1cccc(N=Cc2c(O)[nH]c3ccccc23)c1,.,.,.,.,.,14.6%,8.5%,-12.2%
COc1cccc(-c2cc3c(=O)n(CCNC(=O)c4ccccc4Cl)ccn3n2)c1,12.6µM*,-24.1%,i,?,-19.3%,19.0%,13.1%,?
O=C(NCCc1cnc[nH]1)c1ccc2nc(-c3ccc(F)cc3)cn2c1,10µM*,?,-23.8%,?,-7.8%,16.6%,15.2%,?
CC(C)NC(=O)C1CCN(C(=O)c2ncn3c2COC(c2ccccc2)C3)CC1 (centres undefined),3.55µM*,-11.8%,i,-8.2%,0.0%,12.9%,4.42µM*,3.51µM*
C[S+](=O)([O-])N1CCN(C(=O)c2nc3cccnc3n(Cc3ccccc3)c2=O)CC1,.,-17.6%,i,-4.1%,.,.,.,.
CNC(=O)CNC(=O)c1cccc(-c2ccc(SC)cc2)c1,.,?,i,?,.,.,.,.
O=C1CC2(CCN(C(=O)C3CCN(C(=O)c4ccc(C(F)(F)F)cc4)CC3)CC2)Oc2ccccc2N1,.,?,i,?,.,.,.,.
CC(=O)N1CCC(c2nnc3n2C(C(=O)NCc2ccc(F)cc2)CC3)CC1 (centres undefined),.,-22.7%,?,-16.2%,.,.,.,.
COc1ccc(-c2ccc(CN3CC(C)(NC(C)=O)C3)s2)cn1,.,.,.,.,.,16.9%[49.3 µM],11.9%[49.3 µM],?
COc1ccc(NC(=O)Nc2cccc(-c3ccc(N4CCOCC4)nn3)c2)cc1Cl,0.631µM*,?,?,22.4µM*,12.6µM*,?,?,1.24µM*
Clc1cccc(Nc2cc3c(cn2)CN(Cc2cccnc2)CCN3)c1,1.26µM*,?,?,31.6µM*,?,?,?,12.8µM*
Cc1nc(C)c(C(=O)NCCc2noc(-c3ccncc3)n2)s1,i,?,i,?,-23.1%,.,.,.
Cc1nc2ccc(-c3nc(C4CCOC4)no3)cc2s1 (centres undefined),2µM*,?,?,?,?,24.9%,?,11.1µM*
CCNC(=O)N[C@@H]1C=C[C@@H](c2c(C)nn(-c3ccc(C(F)(F)F)cc3)c2C)C1,1.58µM*,?,-25.5%[88.5 µM],22.4µM*,25.1µM*,24.5%[49.3 µM],?,14.3µM*
O=C(Nc1ccccc1-c1nc2ccccc2s1)c1ccccc1F,.,.,.,.,.,10.4%,8.8%,-5.5%
O=C(C1CCCN1C(=O)C1CC1)N1CCC(N2Cc3cccn3C2=O)CC1 (centres undefined),.,-18.6%,i,-7.3%,.,.,.,.
O=C(O)c1ccccc1-c1nc2ccccc2s1,.,.,.,.,.,23.0%,13.6%,-15.1%
O=C(N[C@@H]1CCC[C@@H]1C(=O)NCCc1cccs1)c1ccncc1,i,-15.2%,i,4.9%,-2.0%,.,.,.
SMILES,FLuc inh-1,3T3 cytotox,GPT2 inh,HEK cytotox,hNpr1 antagonist,FLuc SDR no ATP,FLuc SDR ATP,FLuc inh-2
O=C(NCCCc1ccccc1)c1cn2cc(-c3ccccc3)sc2n1,.,-24.0%,-2.3%,?,.,.,.,.
CN(Cc1ccccc1)Cc1nc2c(n1Cc1ccccc1)C(=O)N(CC1CC1)CCN2,i,?,4.3%[88.5 µM],?,-1.2%[70.6 µM],.,.,.
COCCOC1CCN(C(=O)c2cn[nH]c2-c2ccc(F)cc2)CC1,?,-9.7%,3.0%,10.7%,6.2%,.,.,.
COc1ccc(C2=NOC3(CCN([S+](=O)([O-])c4cccs4)C3)C2)cc1 (centres undefined),5.62µM*,?,i,?,?,11.0%,14.9%,-10.2%
CCNc1cc(N2CCC(CCC(=O)O)CC2)ncn1,31.6µM*,-8.0%,i,10.8%,0.0%,12.8%,9.89µM*,5.56µM*
CC(C)n1cnnc1CC1CCN(C(=O)Nc2ccc3c(c2)OCCO3)CC1,7.94µM*,3.1%,i,i,-14.5%,25.8%,?,9.89µM*
CN(CCNC(=O)c1cccnc1N1CC2CC(C1)[C@H]1CCCC(=O)N1C2)C1CCCCC1 (some centres undefined),i,?,-0.4%,?,0.9%,.,.,.
O=C1CCN(CC(O)C(F)(F)F)c2ccc(F)cc2CN1Cc1ccco1 (centres undefined),.,?,.,-18.6%,.,.,.,.
C=C1[C@H](CO)[C@@H](O)C[C@@H]1n1cnc2c(=O)[nH]c(N)nc21,.,.,-8.1%,.,.,13.0%,9.6%,5.8%
O=C(CSc1nnc2[nH]c(=O)cc(-c3ccccc3)n12)Nc1ccc(OC(F)(F)F)cc1,.,.,.,.,.,19.5%,15.0%,7µM*
Fc1ccccc1Nc1nc(-c2ccccc2)no1,0.398µM*,?,?,?,4.47µM*,?,?,0.7µM*
CC(=O)c1cccc(Nc2nn(-c3ccc(OC(F)(F)F)cc3)nc2C(C)=O)c1,.,.,.,.,.,24.1%,13.8%,?
